# Results: ChEMBL document CHEMBL1961873, “Compounds: GSK PKIS; Assays: Nanosyn kinase panel” (2012)
# Columns and labels:
# [1] = molecular target: T1, Inhibitor of nuclear factor kappa-B kinase subunit epsilon (Homo sapiens) (UniProt Q14164); conditions: at 1 µM;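 further: reported values are averaged percent inhibition figures against human IKKε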
# T1 sequence (whole entry): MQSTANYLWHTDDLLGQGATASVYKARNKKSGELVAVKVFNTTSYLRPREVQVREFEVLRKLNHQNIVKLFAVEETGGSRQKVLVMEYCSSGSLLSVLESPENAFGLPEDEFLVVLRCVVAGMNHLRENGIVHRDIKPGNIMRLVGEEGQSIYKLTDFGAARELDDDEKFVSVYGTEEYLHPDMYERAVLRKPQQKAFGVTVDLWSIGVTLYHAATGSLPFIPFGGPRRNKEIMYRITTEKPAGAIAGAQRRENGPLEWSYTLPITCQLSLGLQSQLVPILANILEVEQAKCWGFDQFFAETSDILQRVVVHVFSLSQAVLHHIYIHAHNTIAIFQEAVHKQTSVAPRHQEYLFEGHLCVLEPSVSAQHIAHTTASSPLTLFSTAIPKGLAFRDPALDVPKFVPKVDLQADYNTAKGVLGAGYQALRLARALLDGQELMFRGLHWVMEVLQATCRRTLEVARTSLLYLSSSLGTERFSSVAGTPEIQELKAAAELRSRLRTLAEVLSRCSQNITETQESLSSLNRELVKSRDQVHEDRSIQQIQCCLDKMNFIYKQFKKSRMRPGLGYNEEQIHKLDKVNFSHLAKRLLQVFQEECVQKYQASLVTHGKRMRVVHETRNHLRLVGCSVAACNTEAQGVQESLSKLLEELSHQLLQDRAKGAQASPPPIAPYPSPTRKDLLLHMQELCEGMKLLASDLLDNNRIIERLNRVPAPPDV
# [2] = molecular target: T2, Serine/threonine-protein kinase Nek1 (Homo sapiens) (UniProt Q96PY6); conditions: at 0.1 µM
# T2 sequence (whole entry): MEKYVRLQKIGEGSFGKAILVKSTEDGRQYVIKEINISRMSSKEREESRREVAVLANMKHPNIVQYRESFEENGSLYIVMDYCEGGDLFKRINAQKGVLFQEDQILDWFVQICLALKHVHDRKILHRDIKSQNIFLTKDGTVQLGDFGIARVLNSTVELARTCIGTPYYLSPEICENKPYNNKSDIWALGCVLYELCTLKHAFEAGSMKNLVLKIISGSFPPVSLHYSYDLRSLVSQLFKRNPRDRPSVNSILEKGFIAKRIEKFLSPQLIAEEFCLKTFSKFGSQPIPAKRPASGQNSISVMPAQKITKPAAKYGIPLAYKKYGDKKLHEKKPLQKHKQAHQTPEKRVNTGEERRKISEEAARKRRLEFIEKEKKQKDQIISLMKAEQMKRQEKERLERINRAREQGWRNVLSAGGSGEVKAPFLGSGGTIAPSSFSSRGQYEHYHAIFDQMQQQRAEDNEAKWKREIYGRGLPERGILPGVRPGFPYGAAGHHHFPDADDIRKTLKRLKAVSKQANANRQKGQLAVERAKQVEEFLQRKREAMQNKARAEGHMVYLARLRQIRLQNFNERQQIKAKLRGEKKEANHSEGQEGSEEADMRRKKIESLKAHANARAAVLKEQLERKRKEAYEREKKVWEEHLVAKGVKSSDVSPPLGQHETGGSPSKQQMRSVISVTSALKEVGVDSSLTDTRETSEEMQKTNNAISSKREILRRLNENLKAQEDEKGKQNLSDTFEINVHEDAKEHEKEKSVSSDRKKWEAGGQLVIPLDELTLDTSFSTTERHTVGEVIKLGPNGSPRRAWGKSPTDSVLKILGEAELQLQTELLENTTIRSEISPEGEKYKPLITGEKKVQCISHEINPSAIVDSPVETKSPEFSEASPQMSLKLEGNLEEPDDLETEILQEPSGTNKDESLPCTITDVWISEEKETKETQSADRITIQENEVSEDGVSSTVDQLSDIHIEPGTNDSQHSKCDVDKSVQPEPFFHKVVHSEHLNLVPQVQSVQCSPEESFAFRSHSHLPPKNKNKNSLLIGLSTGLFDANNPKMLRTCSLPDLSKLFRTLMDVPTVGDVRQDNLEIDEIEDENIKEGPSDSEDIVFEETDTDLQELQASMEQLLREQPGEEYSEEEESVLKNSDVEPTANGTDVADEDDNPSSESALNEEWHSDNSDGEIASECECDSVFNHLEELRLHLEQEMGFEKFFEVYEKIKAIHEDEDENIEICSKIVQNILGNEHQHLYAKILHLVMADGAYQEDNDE
# [3] = molecular target: T2, Serine/threonine-protein kinase Nek1 (Homo sapiens); conditions: at 1 µM
# [4] = molecular target: T3, Serine/threonine-protein kinase Nek2 (Homo sapiens) (UniProt P51955); conditions: at 0.1 µM
# T3 sequence (whole entry): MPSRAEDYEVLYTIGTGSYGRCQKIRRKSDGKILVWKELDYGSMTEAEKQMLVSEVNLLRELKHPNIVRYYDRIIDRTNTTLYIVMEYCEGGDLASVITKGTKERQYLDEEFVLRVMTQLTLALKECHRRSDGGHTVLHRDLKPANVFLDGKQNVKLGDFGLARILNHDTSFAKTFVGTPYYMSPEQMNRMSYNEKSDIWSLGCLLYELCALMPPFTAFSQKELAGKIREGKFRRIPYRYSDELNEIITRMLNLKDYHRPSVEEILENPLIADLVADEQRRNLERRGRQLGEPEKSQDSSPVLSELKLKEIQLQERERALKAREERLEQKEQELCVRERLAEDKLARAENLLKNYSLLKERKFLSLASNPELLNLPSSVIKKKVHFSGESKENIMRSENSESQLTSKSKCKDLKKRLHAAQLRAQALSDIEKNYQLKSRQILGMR
# [5] = molecular target: T3, Serine/threonine-protein kinase Nek2 (Homo sapiens); conditions: at 1 µM
# [6] = molecular target: Serine/threonine-protein kinase Nek6 (Homo sapiens) (UniProt Q9HC98); conditions: at 0.1 µM
# Chain of Serine/threonine-protein kinase Nek6 (Homo sapiens) (Q9HC98 whole entry): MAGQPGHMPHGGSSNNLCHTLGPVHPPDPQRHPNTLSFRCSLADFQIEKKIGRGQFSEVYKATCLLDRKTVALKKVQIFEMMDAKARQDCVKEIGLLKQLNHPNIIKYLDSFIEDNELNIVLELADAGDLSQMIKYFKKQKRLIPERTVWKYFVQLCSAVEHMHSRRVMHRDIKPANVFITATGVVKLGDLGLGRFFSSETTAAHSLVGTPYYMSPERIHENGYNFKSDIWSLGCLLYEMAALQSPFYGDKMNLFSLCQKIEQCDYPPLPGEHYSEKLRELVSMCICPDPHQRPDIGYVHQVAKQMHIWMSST
# [7] = molecular target: Serine/threonine-protein kinase Nek6 (Homo sapiens) (UniProt Q9HC98); conditions: at 1 µM
# [8] = molecular target: Serine/threonine-protein kinase Nek7 (Homo sapiens) (UniProt Q8TDX7); conditions: at 0.1 µM
# Chain of Serine/threonine-protein kinase Nek7 (Homo sapiens) (Q8TDX7 whole entry, looked up): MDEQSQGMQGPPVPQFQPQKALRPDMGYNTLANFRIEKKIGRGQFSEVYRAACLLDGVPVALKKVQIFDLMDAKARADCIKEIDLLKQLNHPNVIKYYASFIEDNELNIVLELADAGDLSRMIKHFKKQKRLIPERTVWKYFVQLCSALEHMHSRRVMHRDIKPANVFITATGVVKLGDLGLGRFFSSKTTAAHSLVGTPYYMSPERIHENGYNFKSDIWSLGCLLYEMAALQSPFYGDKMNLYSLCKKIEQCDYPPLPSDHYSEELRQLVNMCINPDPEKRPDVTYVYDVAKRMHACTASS
# [9] = molecular target: Serine/threonine-protein kinase Nek7 (Homo sapiens) (UniProt Q8TDX7); conditions: at 1 µM
# [10] = molecular target: T4, Serine/threonine-protein kinase Nek9 (Homo sapiens) (UniProt Q8TD19); conditions: at 0.1 µM;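 further: reported value is the mean percent inhibition of NEK9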
# T4 sequence (whole entry): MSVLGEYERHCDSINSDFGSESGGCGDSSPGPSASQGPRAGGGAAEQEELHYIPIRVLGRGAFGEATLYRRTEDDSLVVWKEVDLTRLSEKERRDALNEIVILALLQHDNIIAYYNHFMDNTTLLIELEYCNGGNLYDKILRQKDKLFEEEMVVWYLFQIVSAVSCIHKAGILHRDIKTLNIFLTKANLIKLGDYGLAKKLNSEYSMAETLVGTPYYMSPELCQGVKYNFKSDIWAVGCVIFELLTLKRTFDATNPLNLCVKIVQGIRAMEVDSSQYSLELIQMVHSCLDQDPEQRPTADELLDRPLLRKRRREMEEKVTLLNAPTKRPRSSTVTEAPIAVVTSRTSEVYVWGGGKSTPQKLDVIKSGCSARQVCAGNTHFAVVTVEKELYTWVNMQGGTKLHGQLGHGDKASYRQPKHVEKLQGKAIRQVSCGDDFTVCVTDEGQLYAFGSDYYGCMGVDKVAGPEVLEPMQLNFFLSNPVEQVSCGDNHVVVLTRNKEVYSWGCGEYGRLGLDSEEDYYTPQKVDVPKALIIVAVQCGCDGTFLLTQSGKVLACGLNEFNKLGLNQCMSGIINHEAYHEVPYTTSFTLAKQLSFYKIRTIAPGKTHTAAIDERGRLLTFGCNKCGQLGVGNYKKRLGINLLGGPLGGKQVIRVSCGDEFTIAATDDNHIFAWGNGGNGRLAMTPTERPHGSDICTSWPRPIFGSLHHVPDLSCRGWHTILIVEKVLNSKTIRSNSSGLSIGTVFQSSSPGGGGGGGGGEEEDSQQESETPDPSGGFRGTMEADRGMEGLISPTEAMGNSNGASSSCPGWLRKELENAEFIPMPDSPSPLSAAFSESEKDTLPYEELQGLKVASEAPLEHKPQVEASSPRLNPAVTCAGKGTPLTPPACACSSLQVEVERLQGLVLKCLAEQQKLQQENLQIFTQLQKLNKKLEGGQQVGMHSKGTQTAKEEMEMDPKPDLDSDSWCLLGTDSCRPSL
Structure (SMILES),inhibition [1] [%],inhibition [2] [%],inhibition [3] [%],inhibition [4] [%],inhibition [5] [%],inhibition [6] [%],inhibition [7] [%],inhibition [8] [%],inhibition [9] [%],inhibition [10] [%]
FC(F)(F)c1cccc(Nc2nccc(-c3cnn4nc(-c5ccccc5)ccc34)n2)c1,5.2,2.32,2.59,1.73,4.5,-0.41,-0.37,2.4,1.88,8.12
Fc1ccc(-c2ncn(C3CCNCC3)c2-c2ccnc(Oc3ccc4c(c3)OCO4)n2)cc1,5.91,3.2,6.26,7.49,6.41,1.13,1.67,2.69,4.77,7.85
O=C1NC(=O)C(c2cccc(Cl)c2)=C1Nc1ccc(Cl)c(C(=O)O)c1,6.69,2.39,1.69,3.91,3.63,2.53,5.19,2.65,1.25,-5.63
Cc1ccc(NC(=O)c2ccoc2)cc1-c1ccc(C(=O)NCC2CC2)cc1,2.47,1.2,0.36,3.49,3.48,2.49,0.14,0.66,1.16,5.95
COc1cccc(/C=N/Nc2ncnc3c2cnn3-c2cccc(OC)c2)c1,6.73,1.81,3.93,5.68,3.79,1.07,2.21,3.9,8.57,7.75
COc1cc(C)c(N(C)C(=O)CN(C)C)cc1Nc1nc(Nc2cccc(F)c2C(N)=O)c2cc[nH]c2n1,0.91,1.9,1.66,3.24,3.64,1.26,-1.46,3.13,2.22,5.24
CCN(CC)Cc1ccc(Nc2nccc(-c3cnn4ncccc34)n2)cc1,17.8,2.8,4.48,4.07,3.41,1.02,-0.16,3.37,9.4,6.44
COc1cc2ncn(-c3cc(OCCc4ccccc4)c(C(N)=O)s3)c2cc1OC,2.69,1.71,1.3,2.3,4.49,-0.94,1.69,3.01,2.45,1.66
